HCV inh: qHTS Assay for Inhibitors of Hepatitis C Virus (HCV). Huh7.5.1 HCVcc-Cre infection, luciferase reporter, 44 h. Potency, µM (series often up to 41.8 µM), actives largely listed as inhibitors. 340,000 tested, 3.4% active. AID 651820, 2012
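Compounds are dispensed onto cells plated 4 h earlier at 1,000 per well, with HCVcc-Cre virus (about 0.5 moi) added next. Following 44 h of culture, luminescent signal is measured for 15 sec after 15 min with substrate at room temperature.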
Pf growth 48h: Primary qHTS for delayed death inhibitors of the malarial parasite plastid, 48 hour incubation. Potency, µM (series often up to 28.7 µM), actives largely listed as inhibitors. 310,000 tested, 5.9% active. AID 504832, 2011. P. falciparum luciferase growth in erythrocytes, 48 h
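Firefly luciferase activity from engineered P. falciparum reports growth; inhibitors lower the luminescent signal. Cultures contained 2% hematocrit erythrocytes at 0.1% final parasitemia.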
Lassa entry inh: qHTS for Inhibitors of binding or entry into cells for Lassa Virus; Lassa virus pseudotype entry inhibition, cell reporter; Potency, µM (highest dose often 37.9 µM), most hits filed as inhibitors; 300,000 tested, 1.2% active; calls by dose curve; tested in HEK293 cells; also: nearly all actives have a fitted effect of over 50% in size
Marburg entry inh: qHTS for inhibitors of binding or entry into cells for Marburg Virus | Marburg virus pseudotyped entry inhibition, cell reporter | Potency, µM (titrated, usually from 37.8 µM), hits mostly inhibitors | 300,000 tested, 1.8% active; calls by dose curve; tested in HEK293 cells
HCMV inh: qHTS Assay for inhibitors of the human cytomegalovirus (HCMV) | 410,000 tested, 4.5% active | HFF cells, HCMV-luciferase reporter, 72 h; active compounds read low | activity change, negative = inhibition, % at 57.5 µM; in the data active = activity change below about -60%; inconclusive = no clear call, values can overlap the other calls; inactive = above about -39%
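Screen run at 2 compound doses on HFFs infected with reporter HCMV, MOI 1 PFU/cell. Luciferase activity from cell lysates at 72 h post infection gave inhibition relative to buffer-only and Salinomycin wells.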
Pf growth 96h: Primary qHTS for delayed death inhibitors of the malarial parasite plastid, 96 hour incubation | AID 504834, 2011 | 320,000 tested, 6.9% active | P. falciparum luciferase reporter growth, 96 h | Potency, µM (highest dose often 28.7 µM), hits mostly inhibitors
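Delayed-death screen, second-generation endpoint: infected erythrocytes, 2% hematocrit, 0.05% parasitemia final; 96 hours at 37 C, 5% CO2; luciferase detection reagent; luminescence decrease equals reduced growth.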
A number is an active result; . = inactive; ? = inconclusive; / = not tested or not shown. In the library only some 14% were active in any assay of this set; here they are far more common. Unless noted, calls follow the shape of the dose curve; as a rule, active = well fitted inhibition curve with a large enough effect; inconclusive = small, poorly fitted or top-dose-only effect, or another doubt; inactive = no such curve, though single readings can be large or run the other way.

SMILES	HCV inh	Pf growth 48h	Lassa entry inh	Marburg entry inh	HCMV inh	Pf growth 96h
COCCNC(=O)c1[nH]c(C(F)(F)F)nc1-c1ccccc1	/	/	/	/	.	/
COc1ccc(CN2CCCC(CO)(Cc3ccc(F)cc3F)C2)cc1 (stereo not drawn)	.	.	.	10µM	.	10µM
CCN(CC)S(=O)(=O)c1ccc2c(c1)nc(CCC(=O)Nc1ccc3c(c1)OCO3)n2CC	.	?	.	?	-68.1	6.57µM
Fc1cccc(-c2cc3cnc(Nc4ccc(C(F)(F)F)cc4)cc3[nH]2)c1	/	/	/	/	.	/
CCOc1ccc(NC(=O)NC(C)CC)cc1 (stereo not drawn)	.	.	.	?	.	9.3µM
CN(C)c1ccc(CNC(=O)c2cnc3sc(N4CCCCCC4)nn3c2=O)cc1	/	/	?	/	.	/
O=C(Nc1nn[nH]n1)c1cc(-c2ccc(Cl)c(Cl)c2Cl)nc2ccccc12	.	.	/	/	.	2.33µM
CCc1nc(NCCC(C)C)c(C#N)c2c1CCCC2	.	/	.	.	.	.
O=C(CSc1nnc2c3ccccc3c3ccccc3c2n1)Nc1ccccc1	/	.	/	/	/	?
CN(Cc1ccccc1C#N)S(=O)(=O)c1cccs1	.	.	.	.	.	.
COc1ccc(-c2nc(-c3ccc(O)cc3O)cs2)cc1OC	?	.	?	?	.	?
O=C(COC(=O)c1ccccc1)Nc1ccc(Cl)cn1	.	.	?	.	.	.
CC(=O)Oc1ccc(C(=O)Nc2ccc(C3(C#N)CCCC3)cc2)cc1	14µM	.	/	/	.	?
CC(O)(c1cccc(F)c1)c1nc(-c2ccc(S(C)(=O)=O)cc2)cs1 (stereo not drawn)	/	/	/	/	.	/
COc1ccc(-c2nc3ccccc3n(CC(C)C)c2=O)cc1	/	/	/	/	.	/
Cc1ccc(C(=O)NC(=S)N(C)C2CCCCC2)cc1Br	/	?	/	/	.	?
CC1=CC(C)(C)N(C(=O)CSc2nnc(-c3ccc(C)cc3)o2)c2ccc(C)cc21	?	/	?	?	.	9.3µM
O=C(O)c1ccc(-n2nc(C(F)(F)F)c3c2CCCC3)cc1	.	.	.	?	.	?
C=CC[n+]1c(-c2ccc(Cl)cc2Cl)csc1Nc1ccc(NC(C)=O)cc1	?	?	2.82µM	3.16µM	-93.6	.
CCN(CC)CCN(C(=O)c1cc2ccccc2cc1OC)c1nc2ccc(F)cc2s1	?	?	.	5.6µM	.	?
Cn1c(=O)cc(OCCCC(=O)NCc2ccco2)c2ccccc21	.	.	.	.	.	12µM
COc1ccc(C2CC(c3c(O)n(C4CCCCC4)c(=O)[nH]c3=O)=Nc3ccccc3S2)cc1 (stereo not drawn)	/	/	.	.	.	/
Cc1c(N=C2N=C(NC(=O)NC(C)(C)C)c3ccccc32)c(=O)n(-c2ccccc2)n1C	.	13µM	/	/	.	?
COc1ccc(/C=C2/SC(=S)N(Cc3ccccc3)C2=O)cc1O	?	8.3µM	/	/	?	?
CCOC(=O)N[C@H](O)C(=O)c1cccs1	/	/	/	.	/	/
Cc1ccc(C2SCC(C(=O)O)N2C(=O)c2ccc(F)cc2)cc1 (stereo not drawn)	.	.	.	.	.	.
O=C(Cn1nc(-c2ccccc2)c2ccccc2c1=O)NN1CCOCC1	.	15µM	.	?	.	.
COc1ccc(C(=O)c2oc3ccccc3c2NC(=O)COc2c(C)cc(C)cc2C)cc1	/	/	.	.	.	/
CC1(C(=O)NCc2ccccc2)CSCC(=O)N1CCOc1ccccc1 (stereo not drawn)	/	/	/	/	.	/
CCOC(=O)N1CCN(S(=O)(=O)c2ccc(F)c(C(=O)Nc3ccc(C(C)C)cc3)c2)CC1	.	?	.	.	.	?
